Reference: PubChem BioAssay AID1875 (Broad Institute, 2009)
Out of some 300,000 compounds screened, about 65 (0.02%) were called active.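 How the source made its calls: active means lowest replicate activity score at least 50, where 100 means six control SD above control mean; inconclusive means lowest score under 50 but half or more replicates reach 50; inactive means the rest.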 The full list was thinned out, with actives kept by preference.

Assay: polyadenylation inhibitors in yeast reporter cells, primary screen, luminescence, S. cerevisiae (AID 1875);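 further: yeast exposed to compound for 9 h at 30 °C; higher score means more reporter readthrough which indicates perturbed polyadenylation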
Details: S. cerevisiae SKY197-pL101 polyadenylation reporter, beta-gal luminescence; at 12 µM; hits give high values; efflux-impaired pdr1/pdr3 knockout yeast; score 100 = 6 SD above DMSO

Activity score, inactive:
Cc1ccc(NC(=O)CN2CCc3ccccc3C2)cc1C -2.27%, Cc1ccc(-c2cc(C(=O)NCc3cn(C)nc3C)c3cc(Br)ccc3n2)cc1 2.61%, Cc1ccc(CNC(=O)CCCNC(=O)c2ccc(Cl)cc2)n1C -18.6%, O=C(Cc1ccccc1)Nc1c(Cl)ccc2nsnc12 16.1%, O=C1C2C3C=CC(C3)C2C(=O)N1c1ccc(S(=O)(=O)Nc2nccs2)cc1 (stereo not drawn) -1.69%, COc1ccc(/C=N/Nc2nc(-c3ccc(C)cc3)c(C#N)c(=O)[nH]2)cc1 -16.1%, Clc1ccc(-c2nnc(-c3ccccc3)nc2N2CCSCC2)cc1 -11%, Cc1ccc(CNC(=O)Cn2c(=O)c3sccc3n(Cc3cccc([N+](=O)[O-])c3)c2=O)cc1 -7.25%, Cc1c(NS(=O)(=O)c2ccc(NC3CCCC3)c([N+](=O)[O-])c2)c(=O)n(-c2ccccc2)n1C 0.246%, O=C(NC1CC1)C(Cc1ccccc1)NS(=O)(=O)c1ccccc1F (stereo not drawn) 2.29%, COc1cc(C(=O)NCCOC(=O)c2cccc(N(C)C)c2)cc(OC)c1OC 1.84%, Cc1ccccc1CN1C[C@@H]2C[C@@H](c3cn(C)nc3-c3ccccc3)N3CCC[C@@]23C1=O -0.645%, CC1(C)C(C=C(Cl)Cl)C1C(=O)N(Cc1ccc(Cl)cc1)C1CCS(=O)(=O)C1 (stereo not drawn) -12.2%, Cc1cccc(N(C(=O)c2sc(C)nc2C)C(C(=O)NCC2CCCO2)c2ccccc2)c1 (stereo not drawn) -7.81%, COc1ccc([N+](=O)[O-])cc1N(CC(O)CN(CC(C)C)CC(C)C)S(=O)(=O)c1ccc(C)cc1 (stereo not drawn) 12.6%, CC(=O)N1CCN(c2ccc(NCc3ccc(C(C)C)cc3)cc2)CC1 11.3%, S=C(c1ccc(-c2ccccc2)o1)N1CCCCC1 -23.1%, N#Cc1ccc(S(=O)(=O)NCC(=O)OCC(=O)NCCc2ccccc2)cc1 3.63%, COc1ccccc1C(=O)NNC(=O)CCN1C(=O)/C(=C\c2ccccc2)SC1=S -4.37%, CN(Cc1nc(-c2cnccn2)no1)Cc1n[nH]c2c1CCCCC2 -15.8%, O=C(O)CCCn1cc(NC(=O)COc2cccc(Cl)c2)cn1 -6.55%, CC(OC(=O)CNC(=O)c1ccco1)C(=O)Nc1ccc(Cl)cn1 (stereo not drawn) -11.7%, O=C(NCCS(=O)(=O)N1CCN(c2ccccc2F)CC1)c1ccc(Br)o1 1.43%, O=C(c1ccncc1)N1CCN(S(=O)(=O)c2cc(C(F)(F)F)cc(C(F)(F)F)c2)CC1 9.96%, C=CCN1C(=O)C2(OCCCO2)c2cccc(Cl)c21 -10.9%, CC1CN(C(=O)COC(=O)c2cccc(NS(=O)(=O)c3ccccc3)c2)CC(C)O1 (stereo not drawn) 2%, CCn1c(Cc2ccc(OC)cc2)nnc1SCC(=O)Nc1ccc(N2CCOCC2)cc1 -14.5%, COc1cc(NC(=O)c2ccc(CNc3c(N4CCCC4)c(=O)c3=O)cc2)cc(OC)c1OC 19.5%, COC(=O)c1c(C)[nH]c(C(=O)/C=C/c2ccc(Cl)cc2)c1C -2.04%, O=C(CN1CCOCC1)Nc1c2c(nc3c1CCC3)CCC2 1.76%, COc1ccc(C(CNC(=O)c2ccc(S(=O)(=O)Nc3ccccc3F)cc2)N(C)C)cc1 (stereo not drawn) 4.77%, CS(=O)(=O)N(CC(=O)N1CCc2ccccc2C1)c1ccc(Br)cc1 -7.16%, CCNC(=O)CC1C(=O)N(c2ccc(OC)cc2)C(=O)N1CCOC (stereo not drawn) 13.9%
